PubChem BioAssay (NCATS)
Records with an inconclusive call do not appear. Where a call stands in place of a potency, no number is given. Activity calls are given as the source filed them. Calls follow the shape of the dose curve; as a rule, active = well fitted inhibition curve with a large enough effect; inconclusive = small, poorly fitted or top-dose-only effect; inactive = no such curve, though single readings can be large or run the other way.

assay: Primary fluorescence-based thiol-reactive (MSTI) qHTS assay for identification of artifact compounds. (AID 1845221); settings: MSTI thiol-reactivity probe, 1 h; series mostly up to 53.8 µM; also: nearly all actives have a fitted effect of over 65% in size
In short: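 Thiol-reactive compounds detected by quenching of 4 uM MSTI fluorescence (525/598 nm) after 1 h room-temperature dark incubation in PBS pH 7.4, 2% DMSO. qHTS titration; percent inhibition Hill-fitted against Acetyl-MSTI/MSTI controls.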
Potency is read from the fitted curve at half-maximal effect.

Row | SMILES | Potency
1 | COc1cc(NC(=O)c2cccc(-n3cc(NC(=O)Nc4cccc(C)c4)cn3)c2)cc(OC)c1OC | inactive
2 | O=C(Nc1cccc(C(F)(F)F)c1)Nc1ccc(Br)cc1-c1nn[nH]n1 | inactive
3 | C=C1C(=O)OC2/C=C(\COC(C)=O)CC/C=C(\C=O)CC(OC(=O)C(C)CC)C12 (centres undefined) | inactive
4 | COc1cc([C@H]2O[C@H](c3cc(OC)c4c(c3)OCO4)[C@H](C)[C@H]2C)cc(OC)c1OC | inactive
5 | CCNC(=O)Nc1ccc(-c2nc3c(c(N4CCOCC4C)n2)CCN(C2COC2)C3)cc1 (centres undefined) | inactive
6 | C[C@H](Oc1cc(-n2cnc3ccc(CN4CCN(C)CC4)cc32)sc1C(N)=O)c1ccccc1C(F)(F)F | inactive
7 | C=C1CC[C@@H]2[C@](C)(CO)[C@H](O)CC[C@@]2(C)[C@@H]1/C=C/C1=CCOC1=O | inactive
8 | CCC(C)CC(=O)OC1C(=O)C(CO)=CC(O)C1C(C)C (centres undefined) | inactive
9 | COC(CCc1ccc(O)cc1)CC(=O)CCc1ccc(O)cc1 (centres undefined) | inactive
10 | Cc1cccc(CC(=O)N2CCc3c2ccc(-c2cn(C)c4ncnc(N)c24)c3F)n1 | inactive
11 | c1cc(-c2cnn3cc(-c4ccc(N5CCNCC5)cc4)cnc23)c2cccnc2c1 | inactive
12 | C[C@H]1CC[C@@]2(OC1)O[C@H]1CC3C4CC[C@H]5C[C@@H](O)CC[C@]5(C)C4=CC(=O)[C@]3(C)[C@H]1[C@@H]2C (some centres undefined) | inactive
13 | CCN(Cc1cc(Nc2nc(C)cn3c(-c4cn[nH]c4)cnc23)sn1)C(C)(C)CO | inactive
14 | C/C(=C\CCC(C)C1=CCC2(C)OC3=C(CC12)C(=O)C(O)CC3)CO (centres undefined) | inactive
15 | O=C(NC1CCC1)c1ccc(C#Cc2cccc(F)c2)nc1 | inactive
16 | C=C(C(=O)O[C@H]1C/C(C)=C/CC/C(CO)=C/[C@H]2OC(=O)C(=C)[C@H]12)C(O)CO (some centres undefined) | inactive
17 | C=C1C(=O)OC2/C=C(\C)CC/C=C(\C)CC(OC(C)=O)C12 (centres undefined) | inactive
18 | C=C(C)[C@@H]1CC[C@]2(C(=O)O)CC[C@]3(C(=O)O)[C@H](CCC4[C@@]5(C)CCC(=O)C(C)(C)C5CC[C@]43C)C12 (some centres undefined) | inactive
19 | C=C(CCC1C(C)(O)CCC2C(C)(C)C(O)CCC12C)C(O)CO (centres undefined) | 13.1 µM (active)
20 | O=C(Nc1ccccc1)c1ccc(Nc2nnc(-c3ccc(O)cc3)c3ccccc23)cc1 | inactive

Row | SMILES | Potency
21 | CCC(C)C(=O)Oc1cc(C)ccc1C1(COC(=O)C(C)C)CO1 (centres undefined) | inactive
22 | CC(=O)C1=CCC2C3CC=C4CC(O)CC(O)C4(C)C3C(O)CC12C (centres undefined) | inactive
23 | CNC(=O)c1cc(Oc2ccc(NC(=O)c3cccc(C(F)(F)F)c3)cc2)ccn1 | inactive
24 | C[C@H](CN(C)C)Oc1nc(Nc2cc3cccc(Cl)c3cn2)cnc1C#N | inactive
25 | O=C(NCCCNc1nc(Nc2cccc(CN3CCOCC3)c2)ncc1C1CC1)C1CCC1 | inactive
26 | CCOc1cc(C(C)(C)C)ccc1C1=N[C@@](C)(c2ccc(Cl)cc2)[C@@](C)(c2ccc(Cl)cc2)N1C(=O)N1CCN(CC(=O)N2CCOCC2)CC1 | inactive
27 | CC(=O)NCc1cccc(OC[C@@H](O)CNCCc2ccc(NS(=O)(=O)c3ccccc3)cc2)c1 | inactive
28 | Cn1c(SCC(=O)N2CCC[C@H]2C(=O)Nc2ccccc2-c2ccccc2)nc2ccccc21 | inactive
29 | CC(C)Oc1ccc(-c2cnc3c(-c4ccnc5ccccc45)cnn3c2)cc1 | inactive
30 | CN1CCN(Cc2ccc(NC(=O)Cc3ccc(Oc4cc(NC(=O)C5CC5)ncn4)cc3)cc2C(F)(F)F)CC1 | inactive
31 | CCOc1cccc(NC(=O)c2ccc(N3CCCC3)c(C(F)(F)F)c2)c1 | inactive
32 | O=C(NCCO)c1cccc(-c2cc(Nc3ccc(OC(F)(F)F)cc3)ncn2)c1 | inactive
33 | Cc1ccc(-c2ncccn2)c(C(=O)N2C[C@H](COc3ccc(F)cn3)CC[C@H]2C)c1 | inactive
34 | CC(C)(C)c1ccc(C(=O)Nc2cc(Cl)c(Br)cc2C(=O)O)cc1 | inactive
35 | CC(=O)OC1C(OC(=O)c2ccccc2)C2C(C)(C)CCC(OC(C)=O)C2(C)C23CCC(C)(C2)C(=O)CC13 (centres undefined) | inactive
36 | CCOC(=O)CCNc1cc(N2CCc3ccccc3CC2)nc(-c2cccnc2)n1 | inactive
37 | CC(C)(C)c1ccc(-c2nc3c(N4CCN(Cc5ccc6nccnc6c5)CC4)cccc3[nH]2)cc1 | 6.7 µM (active)
38 | CC1CCCC(O)CCC/C=C/c2cc(OS(=O)(=O)O)cc(O)c2C(=O)O1 (centres undefined) | inactive
39 | Fc1ccc(-c2nc(C3CCNCC3)sc2-c2ccnc(NC3CC3)n2)cc1 | inactive
